The list is not random: actives were taken first. Their share in the collection is about 21%.
Pf growth 96h – Primary qHTS for delayed death inhibitors of the malarial parasite plastid, 96 hour incubation. P. falciparum luciferase reporter growth, 96 h. Potency, µM (titrated, usually from 28.7 µM), hits mostly inhibitors. 320,000 compounds, 6.9% hits. AID 504834, 2011
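Two-generation exposure (96 h) targets delayed-death phenotype. Reporter parasites carrying integrated firefly luciferase, in red cells at 2% hematocrit and 0.05% parasitemia final, kept at 37 C, 5% CO2; luminescence loss indicates inhibition.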
CHX counter – Cycloheximide Counterscreen for Small Molecule Inhibitors of Shiga Toxin | cell reporter, cycloheximide protein synthesis inhibition counterscreen | max response, % | 300,000 compounds, 12% hits | AID 2314, 2010; in the data active means max response mostly above about 13%, no sharp cut-off; inactive means mostly below about 14%; further: read at 38.3 µM for the half of the compounds with a filed dose
Pf growth 48h – Primary qHTS for delayed death inhibitors of the malarial parasite plastid, 48 hour incubation; Potency, µM (top dose mostly 28.7 µM), most hits filed as inhibitors; P. falciparum luciferase growth in erythrocytes, 48 h; 310,000 compounds, 5.9% hits
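Growth was read as firefly luciferase luminescence after a 48 h, 37 C, 5% CO2 exposure of compounds to reporter-bearing P. falciparum cultures (0.1% parasitemia, 2% hematocrit final) in Albumax-supplemented RPMI 1640.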
Shiga inhibitor – A qHTS for Small Molecule Inhibitors of Shiga Toxin; 290,000 compounds, 9.2% hits; inhibition, % at 38.7 µM; Vero cells, Shiga toxin protein synthesis inhibition reporter; in the data active means inhibition mostly above about 28%, no sharp cut-off; inactive means mostly below about 43%
Each line names hits and unclear results; the compound was inactive in the other large screens; ! = not confirmed by another sample. Unless noted, the call rests on the fitted dose curve; in most records, active means well fitted inhibition curve with a large enough effect; inconclusive means small, poorly fitted or top-dose-only effect, or another doubt; inactive means no such curve, though single readings can be large or run the other way.

O=C(Nc1ccc(N2CCOCC2)cc1)c1cn2ccccc2n1	CHX counter 47, Shiga inhibitor 56
NS(=O)(=O)c1ccc(CCNC(=O)COC(=O)c2nc(Cl)ccc2Cl)cc1	none (no result: CHX counter, Shiga inhibitor)
O=C(N/N=C/c1cccs1)c1cc(-c2ccc(Cl)s2)[nH]n1	none
Cc1nc(SCc2ccccc2F)c2oc3ccccc3c2n1	Pf growth 96h 8.3µM, Pf growth 48h inconclusive
Cc1ccccc1N1C(=O)c2ccccc2NC1c1ccncc1 (stereo unspecified)	none
O=C1CN(C(=O)c2ccc(Cl)c(S(=O)(=O)N3CCc4ccccc43)c2)c2ccccc2N1	Pf growth 96h inconclusive, Pf growth 48h inconclusive
Cc1nnc(SCC(=O)Nc2nccs2)s1	none
O=C(CC(=O)N/N=C/c1ccccc1)NCc1ccccc1	Pf growth 96h 10µM
CSc1ccccc1NC(=O)Nc1cccc(Cl)c1	CHX counter 41, Shiga inhibitor 84 (no result: Pf growth 96h)
CC(C)OC(=O)/C(C#N)=C\c1cccnc1	none
COc1cccc(C2=Nn3c(nnc3-c3ccccc3O)SC2)c1	Pf growth 48h 13µM
CN(C)/C=N/C1=C(C#N)C(c2cccs2)c2ccc3ccccc3c2O1 (stereo unspecified)	CHX counter 47, Shiga inhibitor 66
CN1CCN(C(=O)c2cc3sccc3n2CC(=O)c2ccccc2)CC1	none
CC(C)(C)n1cn[nH]c1=S	none
CC1CCC(NC(=O)c2cccc(S(=O)(=O)NCc3ccccc3)c2)CC1 (stereo unspecified)	Pf growth 48h inconclusive (no result: CHX counter, Shiga inhibitor)
Cc1cc(NC(=O)c2ccccc2)no1	CHX counter 51, Shiga inhibitor 73 (no result: Pf growth 48h)
CCn1c(SCC(=O)Nc2cccc(C)n2)nc2c1c(=O)n(C)c(=O)n2C	none
COc1ccccc1C(=O)Nc1c(C)cc(Br)cc1C	Pf growth 96h inconclusive
CS(=O)(=O)c1ccc2nc(NC(=O)c3cccc(NS(=O)(=O)c4ccc(F)c(F)c4)c3)sc2c1	CHX counter 19
CCCCCCCCCCCCCC[N+](C)(C)C	Pf growth 96h 0.95µM, Pf growth 48h 0.95µM (no result: CHX counter, Shiga inhibitor)
CCOC(=O)C1=C(c2ccccc2)NC(SCC(=O)NC2CCCCC2)=C(C#N)C1c1ccco1 (stereo unspecified)	Pf growth 48h 12µM
CN(C(=O)CSc1n[nH]c(-c2cccs2)n1)C1CCS(=O)(=O)C1 (stereo unspecified)	none (no result: CHX counter, Shiga inhibitor)
COc1cc(/C=C(\C#N)c2nc3c(s2)CCCC3)ccc1O	CHX counter 50, Shiga inhibitor 68 (no result: Pf growth 96h)
CCC1CCCCN1C(=O)c1ccc2c(c1)C(=O)N(c1ccc(C)cc1)C2=O (stereo unspecified)	none
O=C(NCCc1ccccc1)c1cc2sccc2n1Cc1ccccc1	Pf growth 96h inconclusive, Pf growth 48h inconclusive
CC(=O)N/N=C/c1cc([N+](=O)[O-])ccc1OCCOc1ccccc1	Pf growth 96h 6.57µM
Cc1ccc2oc(-c3cccc(NC(=S)NC(=O)/C=C/c4ccco4)c3)nc2c1	CHX counter 52, Shiga inhibitor 69
Clc1ccccc1C1CC(c2ccccc2)=Nc2ccccc2N1 (stereo unspecified)	CHX counter 43, Shiga inhibitor 93
O=C(c1ccco1)N1N=C(c2cccs2)CC1c1ccc(F)cc1 (stereo unspecified)	Pf growth 96h 0.83µM (no result: Pf growth 48h)
C=C(C)CN(CC)C(=O)c1ccc(OC2CCN(S(=O)(=O)N(C)C)CC2)cc1	Pf growth 96h 4.1µM, CHX counter 38, Shiga inhibitor 55
CCc1cccc(NC(=O)COC(=O)/C=C/c2cccs2)c1	none (no result: CHX counter, Shiga inhibitor)
CCOc1cc(/C=N/O)ccc1OCc1ccc(F)cc1	Pf growth 96h 3.7µM, Shiga inhibitor 65.2
Cc1cc(Cl)cc(Cl)c1OCCOc1cccc2cccnc12	Pf growth 96h 4.15µM (no result: Pf growth 48h)
CCOC(=O)c1cc2c(ccn2C)n1CC(=O)N1CCC(Cc2ccccc2)CC1	Pf growth 96h inconclusive, Pf growth 48h 10.4µM
O=C(CN1CCc2ccccc2C1)NC1CCCC1	none
COc1ccc(/C=C/C(=O)NCCOc2ccc(C)cc2)cc1	Pf growth 96h inconclusive
O=C(CCC1COc2ccccc2O1)Nc1ccc(Cl)cn1 (stereo unspecified)	CHX counter 14.4, Shiga inhibitor 31.3
O=C(c1ccc2[nH]c(=O)c(=O)[nH]c2c1)N1CCN(Cc2ccccc2)CC1	none
C[C@H]1COC(=O)O1	none (no result: Pf growth 96h, Pf growth 48h)
O=C(CN1C(=O)c2ccc([N+](=O)[O-])cc2C1=O)NC1CCCCCC1	Pf growth 48h inconclusive (no result: CHX counter, Shiga inhibitor)
NNc1nc(-c2ccccc2)nc2sc3c(c12)CCCC3	Pf growth 96h inconclusive, CHX counter 62, Pf growth 48h inconclusive, Shiga inhibitor 109
COc1ccc(C2=N[C@H](c3ccccc3)CO2)cc1	Shiga inhibitor active (no result: Pf growth 96h, Pf growth 48h)
COc1ccc(C2=Nn3c(nnc3-c3ccccc3OC)SC2)cc1OC	Pf growth 96h 3.7µM!, Pf growth 48h 10µM
O=C1Nc2ccccc2/C1=C/c1cnc[nH]1	Pf growth 96h inconclusive, Pf growth 48h inconclusive
CN(C(=O)CSc1nnc(-c2ccccc2F)o1)c1ccccc1	Pf growth 96h inconclusive (no result: CHX counter, Shiga inhibitor)
Cc1cc(=O)n2[nH]c(SCc3ccccc3Cl)nc2n1	none
CCCN(C(=O)COC(=O)CSc1ccc([N+](=O)[O-])cc1)C1CCS(=O)(=O)C1 (stereo unspecified)	none (no result: CHX counter, Shiga inhibitor)
COc1cccc(C=O)c1OCCCOc1cccc2cccnc12	CHX counter 38.3, Shiga inhibitor 66.0
C=CCOc1ccccc1CNc1cccc(F)c1	Pf growth 96h 10µM
Cc1ccc(NC(=O)c2cc(C)nc3ccccc23)cc1	Pf growth 96h inconclusive
CCc1nnc(NC(=O)c2ccc3nc(CC)c(CC)nc3c2)s1	none
COc1ccc(NC(=S)N2CCN(C(=O)c3ccccc3)CC2)cc1	none
COC(=O)C1CCN(C(=O)C2CCN(C(=O)[C@H](C)NS(=O)(=O)c3ccc(C)cc3)CC2)CC1	Pf growth 96h 12µM, Pf growth 48h inconclusive
O=C1CC(NCCN2CCOCC2)C(=O)N1Cc1ccc(N2CCCC2=O)cc1 (stereo unspecified)	Pf growth 96h 4.15µM
COc1ccc(C2CC(c3cccs3)=NN2C(=O)CSc2nnnn2C)cc1OC (stereo unspecified)	Pf growth 96h 12µM, Pf growth 48h inconclusive
CC(C)(C)n1nnnc1C(c1ccncc1)N1CCCCCC1 (stereo unspecified)	Pf growth 96h inconclusive
CCCNC(=O)c1c(N)n(-c2ccc3c(c2)OCO3)c2nc3ccccc3nc12	Pf growth 96h 4.15µM, Pf growth 48h 8.28µM

Source: PubChem BioAssay
